The supplement of paper PMC10498489
Screen size: about 2,300 compounds; about 330 (14%) showed activity. Not all results are given here. Values without a mark were called inactive.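 How the source made its calls: active = median modified Z-score above 1.96; inactive = 1.96 or below.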

Each compound was assayed on HepG2 Srxn1-GFP reporter cells (+30 nM CDDO-Me) (assay: Srxn1-GFP intensity median modified Z-score relative to plate median; higher = stronger NRF2 / oxidative stress reporter activation, active = hit call of the paper). Details: 10 µM; exposure time: 24h.
In short: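 The modified Z-score of GFP intensity was computed per plate, and the median over replicates is reported. HepG2 Srxn1-GFP BAC reporter cells in three replicate plates were treated for 24 h with compound at 10 μM plus an NRF2 activator at 30 nM (≤0.1% DMSO). Per-cell cytoplasmic GFP came from confocal images, excluding those with under 100 cells, and scaling used 1.4826 × median absolute deviation.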

Row | SMILES | Srxn1-GFP intensity median modified Z-score
1 | Cc1nnc(SC=C2CSC3C(NC(=O)Cn4cnnn4)C(=O)N3C2C(=O)O)s1 (configuration not stated) [euspeclibcmpd2337] | 0.336
2 | CCN(CC)CCCC(C)N=c1cc[nH]c2cc(Cl)ccc12 (configuration not stated) [euspeclibcmpd325] | -0.157
3 | CCCCNc1ccc(C(=O)OCCOCCOCCOCCOCCOCCOCCOCCOCCOC)cc1 [euspeclibcmpd1214] | 5.26 (active)
4 | CN1C(CC(=O)c2ccccc2)CCCC1CC(O)c1ccccc1 (configuration not stated) [euspeclibcmpd1050] | -0.349
5 | Cc1cc(=NS(=O)(=O)c2ccc(N)cc2)[nH]o1 [euspeclibcmpd278] | -0.427
6 | CC(NCCc1ccc(O)cc1)C(O)c1ccc(O)cc1 (configuration not stated) [euspeclibcmpd402] | 0.107
7 | CN(CCOc1ccc(Cc2sc(=O)[nH]c2O)cc1)c1ccccn1 [euspeclibcmpd2243] | 0.517
8 | CC(=O)OCC(=O)[C@@]1(O)[C@H](OC(C)=O)CC2C3CC=C4CC(=O)C=C[C@]4(C)[C@@]3(F)[C@@H](O)C[C@@]21C (some centres not stated) [euspeclibcmpd1284] | -0.169
9 | O=C(O[C@@H]1Cc2c(O)cc(O)cc2OC1c1cc(=O)c(O)c2c(O)c(O)cc(C3Oc4cc(O)cc(O)c4C[C@H]3O)c2c1)c1cc(O)c(O)c(O)c1 (stereo partly drawn) [euspeclibcmpd1583] | -0.77
10 | O=C(O)c1cc(O)c(=O)c2c(O)c(O)c(O)cc2c1 [euspeclibcmpd1713] | -0.567
11 | C=CC1=C(C)c2cc3[nH]c(cc4[nH]c(cc5nc(cc1n2)=C(C)C5=CCC(=O)O)c(CCC(=O)O)c4C)c(C)c3=CC [euspeclibcmpd1059] | 0.562
12 | COc1ccc(-c2coc3cc(O)cc(O)c3c2=O)cc1 [euspeclibcmpd1972] | -0.252
13 | Cc1cc(C(C)(C)CC(C)(C)C)ccc1OCCOCC[N+](C)(C)Cc1ccccc1 [euspeclibcmpd556] | 24 (active)
14 | C=CC[S+]([O-])CC(N)C(=O)O (configuration not stated) [euspeclibcmpd2346] | -0.228
15 | CC(=O)Nc1c(I)c(NC(C)=O)c(I)c(C(=O)O)c1I [euspeclibcmpd867] | -0.167
16 | O=C(NC(Cc1cc(=O)[nH]c2ccccc12)C(=O)O)c1ccc(Cl)cc1 (configuration not stated) [euspeclibcmpd1178] | 0.0863
17 | CNCCCN1c2ccccc2CCc2ccccc21 [euspeclibcmpd86] | 1.22
18 | O=C(O)CCNC(=O)c1ccc(N=Nc2ccc(O)c(C(=O)O)c2)cc1 [euspeclibcmpd2245] | -0.361
19 | CC(=O)Oc1cccc2c1C(=O)c1c(OC(C)=O)cc(C(=O)O)cc1C2=O [euspeclibcmpd1072] | 4.68 (active)
20 | CCS(=O)(=O)CCn1c([N+](=O)[O-])cnc1C [euspeclibcmpd439] | 0.00367
21 | NC(=O)c1ncn(C2O[C@H](CO)[C@@H](O)[C@H]2O)c1N (some centres not stated) [euspeclibcmpd855] | 0.445

Row | SMILES | Srxn1-GFP intensity median modified Z-score
22 | CC[C@H]1OC(=O)C(C)[C@@H](O[C@H]2C[C@@](C)(OC)[C@@H](O)[C@H](C)O2)[C@H](C)[C@@H](O[C@@H]2O[C@H](C)C[C@H](N(C)C)[C@H]2O)[C@](C)(O)C[C@@H](C)[C@@H]2N[C@@H](COCCOC)O[C@H]([C@H]2C)[C@]1(C)O (some centres not stated) [euspeclibcmpd652] | -0.125
23 | OC[C@@H](O)[C@@H](O)[C@@H](O)[C@H](O)[C@@H](O)CO [euspeclibcmpd1702] | -0.744
24 | COc1ccc(C=CC(=O)c2cc(O)ccc2O)cc1 [euspeclibcmpd1400] | -0.058
25 | O=c1c(-c2ccc(O)cc2)coc2c(C3O[C@H](CO)[C@@H](O)[C@H](O)[C@H]3O)c(O)ccc12 (stereo partly drawn) [euspeclibcmpd1715] | -0.564
26 | CC(C)c1nc(CN(C)C(=O)NC(C(=O)N[C@@H](Cc2ccccc2)C[C@H](O)[C@H](Cc2ccccc2)NC(=O)OCc2cncs2)C(C)C)cs1 (some centres not stated) [euspeclibcmpd486] | 0.333
27 | CC(C)=CCCC(C)[C@@H]1CC[C@]2(C)C3=C(CC[C@@]12C)C1(C)CC[C@H](O)C(C)(C)C1CC3 (some centres not stated) [euspeclibcmpd2235] | 2.85 (active)
28 | CC1(C)SC2C(NC(=O)C(C(=O)O)c3ccsc3)C(=O)N2C1C(=O)O (configuration not stated) [euspeclibcmpd2129] | -0.127
29 | COc1ccccc1N1CCN(CCCNc2cc(=O)n(C)c(=O)n2C)CC1 [euspeclibcmpd1121] | -0.334
30 | O=C(O)c1cc2cc(Cl)ccc2[nH]1 [euspeclibcmpd2020] | 1.97 (active)
31 | CCC1OC(=O)C(C)C(=O)C(C)[C@@H](OC2O[C@H](C)C[C@H](N(C)C)[C@H]2O)[C@](C)(OC)CC(C)C(=O)C(C)[C@@H]2N(CCCCn3cnc(-c4cccnc4)c3)C(=O)O[C@]12C (some centres not stated) [euspeclibcmpd733] | -0.17
32 | CN1CCN(C(c2ccccc2)c2ccccc2)CC1 [euspeclibcmpd77] | 0.846
33 | C1CCN2C[C@@H]3C[C@H](CN4CCCC[C@@H]34)[C@H]2C1 [euspeclibcmpd2370] | -0.181
34 | COC1=CC(=O)C(=O)C=C1C=CCc1ccccc1 [euspeclibcmpd1419] | 9.05 (active)
35 | C[C@H](CCC(=O)O)[C@H]1CCC2C3C(CC[C@@]21C)[C@@]1(C)CC[C@@H](O)C[C@H]1C[C@H]3O (some centres not stated) [euspeclibcmpd2399] | -0.395
36 | O=C(O)c1cc(O)c2c(O)c3c(OC4OC(CO)C(O)C(O)C4O)cccc3c(-c3c4cc(C(=O)O)cc(O)c4c(O)c4c(OC5OC(CO)C(O)C(O)C5O)cccc34)c2c1 (configuration not stated) [euspeclibcmpd1934] | -0.281
37 | CCC(CCC(C)[C@H]1CCC2C3CC=C4C[C@@H](O)CC[C@]4(C)C3CC[C@@]21C)C(C)C (some centres not stated) [euspeclibcmpd1675] | -0.236
38 | O=C(OCC(=O)N1CCCC1)c1sc2cc(Cl)cc(Cl)c2c1Cl | 0.374
39 | CC(=O)O[C@@H]1CC2C(C)(C)C(=O)CC[C@]2(C)C2CC[C@@]3(C)[C@H](c4ccoc4)OC(=O)C4OC43[C@@]21C (some centres not stated) [euspeclibcmpd1587] | 32.1 (active)
40 | CCCCCC1C(=O)CCC1CC(=O)OC (stereo not drawn) [euspeclibcmpd1637] | -0.322
41 | CS(=O)(=O)OCCCCOS(C)(=O)=O [euspeclibcmpd40] | 1.41
42 | CC1(C)C(C(=O)O)N2C(=O)C[C@H]2S1(=O)=O (some centres not stated) [euspeclibcmpd473] | -0.4

Row | SMILES | Srxn1-GFP intensity median modified Z-score
43 | O=C(N/N=C/c1ccc([N+](=O)[O-])o1)c1ccc(Br)cc1 | 4.87 (active)
44 | CC(=O)NC1C(O)OC(CO)C(O)C1O (configuration not stated) [euspeclibcmpd1995] | -0.204
45 | O=C(Oc1cccc2cccnc12)c1ccccc1Cl | 1.65
46 | COc1ccc(O)cc1 [euspeclibcmpd4] | -0.253
47 | Oc1ccc2c(c1)OC[C@]1(O)C=c3cc(O)c(O)cc3=C21 [euspeclibcmpd1461] | -0.856
48 | O=C(Nc1cc(Cl)cc(Cl)c1O)c1c(O)c(Cl)cc(Cl)c1Cl [euspeclibcmpd2236] | 4.91 (active)
49 | CCN(CC)CCNC(=O)c1cc(Br)c(N)cc1OC [euspeclibcmpd1122] | 0
50 | COC1CC(OC2C(C)C(=O)OC(C)C(C)C(O)C(C)C(=O)C3(CO3)CC(C)C(OC3OC(C)CC(N(C)C)C3O)C2C)OC(C)C1O (configuration not stated) [euspeclibcmpd1849] | -0.547
51 | C[C@H](CCC(=O)NCC(=O)O)[C@H]1CCC2C3C(C[C@H](O)[C@@]21C)[C@@]1(C)CC[C@@H](O)CC1C[C@H]3O (some centres not stated) [euspeclibcmpd1671] | -0.257
52 | CN1CCN(CCCN2c3ccccc3Sc3ccc(Cl)cc32)CC1 [euspeclibcmpd249] | 3.78 (active)
53 | COc1ccc(-c2cc(=O)c3c(OC)c(OC)c(OC)c(OC)c3o2)cc1 [euspeclibcmpd1464] | 6.78 (active)
54 | C[C@@H]1CC2C3CC(F)=C4CC(=O)C=C[C@]4(C)[C@@]3(F)[C@@H](O)C[C@]2(C)[C@@]1(O)C(=O)COC(=O)C(C)(C)C (some centres not stated) [euspeclibcmpd128] | -0.646
55 | CC1(OC(=O)C=Cc2ccccc2)CC(O)C2(O)C=COC(OC3OC(CO)C(O)C(O)C3O)C12 (stereo not drawn) [euspeclibcmpd1930] | 0.27
56 | O=C(/C=C/C(=O)Oc1ccccc1C(=O)O)Oc1ccccc1C(=O)O [euspeclibcmpd1772] | -0.354
57 | NC(=O)Nc1[nH]c(=O)[nH]c1O [euspeclibcmpd347] | -0.31
58 | CCCCNc1ccc(C(=O)OCCN(C)C)cc1 [euspeclibcmpd287] | -0.0522
59 | Oc1c(Cl)cc(Cl)c2cccnc12 [euspeclibcmpd537] | 2.82 (active)
60 | CC(=O)NC(CS)C(=O)O (configuration not stated) [euspeclibcmpd14] | -0.532
61 | C[C@]12C=CC(=O)CC1=CCC1C2[C@@H](O)C[C@@]2(C)C1CC[C@]2(O)C(=O)COP(=O)(O)O (some centres not stated) [euspeclibcmpd2287] | 0.582
62 | COc1c(O)c(C)c(C=CC(C)=CCC=C(C)CCC=C(C)CCC=C(C)CCC=C(C)CCC=C(C)CCC=C(C)CCC=C(C)CCC=C(C)CCC=C(C)C)c(O)c1OC [euspeclibcmpd1853] | -0.0742
